Experimental data taken from PubChem BioAssay (NCI).
“And” between values parts separate entries of the source, which are not always exact repeats. Identical values can stand only once. Compounds without any hit were thinned out: in the full panel of roughly 79,000, 15% have a hit. Where a structure was tested more than once in an assay, its records may differ in their call. The source made the active and inactive calls. Rule as the data show it: active = growth inhibition above about 70%; inactive = the rest.

Columns and labels:
[1] = NCI Yeast Anticancer Drug Screen. Data for the rad50 strain (AID 155);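 also: 0% = growth of vehicle-only cultures of the same strain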; settings: S. cerevisiae rad50 strain growth inhibition; at 50.0 µM; stronger effect = higher value
How it was run: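 Readout: growth inhibition relative to vehicle-treated cultures. Compound exposure was carried out in a genetically defined yeast strain deficient in DNA damage repair.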

[2] = NCI Yeast Anticancer Drug Screen. Data for the mec2-1 strain (AID 157); settings: S. cerevisiae mec2-1 strain, at 50.0 µM, stronger effect = higher value
How it was run: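 Readout is yeast growth inhibition, normalised to vehicle-treated controls, in the mec2-1 strain exposed to compound.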

[3] = NCI Yeast Anticancer Drug Screen. Data for the sgs1 mgt1 strain (AID 161);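 also: 0% = growth of cultures given vehicle only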; settings: S. cerevisiae sgs1 mgt1 strain, at 50.0 µM, stronger effect = higher value
How it was run: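 This yeast growth screen uses a strain with defined DNA-repair lesions; compound-treated growth is compared with vehicle-treated growth.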

[4] = NCI Yeast Anticancer Drug Screen. Data for the cln2 rad14 strain (AID 165);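 also: 0% = growth equal to vehicle treated cultures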; settings: S. cerevisiae cln2 rad14 strain, at 50.0 µM, stronger effect = higher value
How it was run: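 Relative to vehicle controls, growth inhibition of compound-treated cln2 rad14 yeast was recorded.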

[5] = NCI Yeast Anticancer Drug Screen. Data for the bub3 strain (AID 167); settings: S. cerevisiae bub3 mutant strain, at 50.0 µM, stronger effect = higher value
How it was run: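 Readout: yeast growth inhibition, expressed relative to vehicle-only wells. The test organism is a mutant strain from a panel with lesions in DNA repair or checkpoint genes.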

[6] = NCI Yeast Anticancer Drug Screen. Data for the mlh1 rad18 strain (AID 175); settings: S. cerevisiae mlh1 rad18 strain growth inhibition; at 50.0 µM; stronger effect = higher value
How it was run: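 Test agents were incubated with a yeast strain of defined genotype (DNA damage repair defect). Inhibition of growth was derived by comparison with vehicle-exposed cultures.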

Measured: growth inhibition

CC(O)(c1cccc(Cl)c1)C(c1ccccc1)c1ccccn1 (stereo unspecified)
46.8% (inactive) and 97.4% (active): [5]
19.8% (inactive) and 92.2% (active): [4]
active: [1] 82.6% and 97.7% | [2] 79.2% and 97.9% | [3] 95% and 97.8% | [6] 79.7% and 97%

COC(=O)C1(C)CCCC2(C)c3cc(OC)ccc3C=CC12 (stereo unspecified)
inactive: [1] 14.5% and 6.75% | [2] -1.8% and 8.1% | [3] -0.6% and 2.55% | [4] -0.6% and 4.75% | [5] 2.5% and 21.5% | [6] 4.45% and 1.2%

COC(=O)C(Cc1ccccc1)NC(=O)C(CNC(=O)OCc1ccccc1)C(=O)OCc1ccccc1 (stereo unspecified)
inactive: [1] 16.2% and -13.2% | [2] -5.6% and -6.65% | [3] -1.9% and -8.85% | [4] 0.65% and -3.55% | [5] -3.5% and -20.5% | [6] -11.1% and -10.2%

O=c1c([N+](=O)[O-])c[nH]c2cc(Cl)ccc12
inactive: [1] -38.3% and 6.4% | [2] 2.25% and -2.2% | [3] -19.2% and 8.3% | [4] 0.25% and 35.5% | [5] -6% and 11.6% | [6] -33.7% and 15.8%

CCCCCCC1OCC(CC)C(CCC)O1 (stereo unspecified)
inactive: [1] 24.4% and 2% | [2] 23.6% and 6.9% | [3] 17.1% and -6.05% | [4] -12.2% and -9.7% | [5] 17.2% and 15.2% | [6] 30.4% and -9.4%

O=C(c1ccco1)C(O)c1ccco1 (stereo unspecified)
inactive: [1] 18.4% and -8.55% | [2] -12.6% and -3.75% | [3] 1.55% and 11.1% | [4] 3.95% and -7.7% | [5] 15.7% and 1.55% | [6] -0.05% and -12.2%

Clc1ccc(/C=N/N=C/c2ccc(Cl)cc2)cc1
inactive: [1] -52.5% and -17.1% | [2] -28.9% and -16% | [3] -42.2% and -19.6% | [4] -23% and -20.1% | [5] -33.3% and 6.3% | [6] -33.5% and -18.1%

CCOC1(C)OC2OC(COC(c3ccccc3)(c3ccccc3)c3ccccc3)C(O)C(O)C2O1 (stereo unspecified)
95.2% (active) and 54.7% (inactive): [3]
inactive: [1] 63% and 48.6% | [2] 28.9% and 6.85% | [4] 24.9% and 28.4% | [6] 50.9% and 50%
76.2% (active) and 27.6% (inactive): [5]

COc1ccc2c(c1)CCC1C[C@@H]3C[C@]21C=CC3=O (stereo partly specified)
inactive: [1] 11.8% and -3.5% | [2] -11.8% and -6.75% | [3] 0.75% and 14.9% | [4] 9.6% and 8.05% | [5] 24% and 19.4% | [6] 5.15% and 11.7%

Nc1ccc(C(=O)O)c(O)c1
inactive: [1] -8.6% and 15.1% | [2] -7.4% and -2.45% | [3] -4.15% and -14.9% | [4] -40.9% and 1.75% | [5] 0.25% and -2.25% | [6] -8.05% and 24.8%

O=C1NC(=O)C(CO)(c2ccccc2)N1 (stereo unspecified)
inactive: [1] 14.2% and 7.65% | [2] 2% and -11.6% | [3] 6% and -1.85% | [4] -18.6% and 46.5% | [5] 0.95% and 10.4% | [6] 7.2% and 21.4%

CCOC(=O)C(CC(C(=O)OCC)C(=O)OCC)C(=O)OCC
inactive: [1] -21.1% and -11.8% | [2] -15.1% and -16.2% | [3] -6.3% and -20.6% | [4] 10.7% and -16.1% | [5] 10.8% and -12.5% | [6] -25.1% and -9.15%

COc1ccc(NS(=O)(=O)c2ccccc2)cc1
inactive: [1] -3.55% and -19.6% | [2] -2.7% and -17.2% | [3] -3.2% and -6.95% | [4] -20.7% and -48.8% | [5] 1.55% and 8.9% | [6] -6.3% and -9.8%

CCCCCCCCCCCC(=O)Nc1ccccc1
inactive: [1] -22.6% and -29.2% | [2] -4.05% and -16.9% | [3] 1.2% and -18.3% | [4] -31.7% and -71% | [5] 24.8% and -9.7% | [6] 14.4% and -31.1%

Cc1ccc(S(=O)(=O)N2CCCCCC2)cc1
inactive: [1] 10.8% and -9.2% | [2] 15.8% and -2.65% | [3] -13.7% and -5.75% | [4] 1.6% and -7.75% | [5] -6.7% and -2.85% | [6] -10.6% and -0.45%

O=C(OC(=C(c1ccccc1)c1ccccc1)c1ccccc1)c1ccccc1
inactive: [1] 12.8% and -6.95% | [2] -0.2% and -10.2% | [3] -4.45% and 15.2% | [4] -9.6% and -22.2% | [5] -0.05% and 5.6% | [6] 11.2% and 20.4%

COc1cc(C)c2c(ccc3ccccc32)n1
inactive: [1] 24.6% and 23.9% | [2] 19.5% and 24.4% | [3] 16.5% and 11.2% | [4] -9.35% and 21.9% | [5] 10.2% and 16.4% | [6] 61.2% and 18.9%

CC(C)C1CCC(NC(=O)Nc2ccccc2)CC1 (stereo unspecified)
81.1% (active) and 44.8% (inactive): [6]
79.5% (active) and 20.6% (inactive): [1]
inactive: [2] 48.5% and 20.3% | [4] 46.2% and -3.5% | [5] 66.7% and 23.6%
70.5% (active) and 43.2% (inactive): [3]

N#CC(Cc1ccccc1)c1ccccc1 (stereo unspecified)
inactive: [1] -65.7% and 17.2% | [2] -12.5% and 11.1% | [3] -18.1% and 29.8% | [4] -24.8% and 1.75% | [5] 0.45% and -5% | [6] 3.45% and 6.45%

CC1(C)Cc2[nH]c3ccccc3c2C(C)(C)N1
inactive: [1] -35% and 6.55% | [2] -16.4% and 23.3% | [3] -6.35% and 14.5% | [4] -64% and -6.15% | [5] -4.5% and 12.5% | [6] 3.8% and 10.5%

CC(=O)C(C)(CCC#N)CCC#N
inactive: [1] -7.25% and 12.7% | [2] 12.1% and -9.2% | [3] -1.4% and -1% | [4] -3.95% and -36.5% | [5] 9.35% and -5.15% | [6] -12.1% and 27%
